Measured values as given in PubChem BioAssay AID2810 (NMMLSC, 2010).
In all, about 1,200 compounds went through this assay and about 65 (5%) were called active.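 The calls were made as follows: active = at either tested dose, response and 90th-percentile vesicle-stain brightness of CD8 cells under set limits and under 9% cells vesicle-bound; inactive = the rest.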 This excerpt belongs to a sample that is enriched for actives.

Assay: modulators of CD8 T cell-vesicle binding, confirmation, cherry-picked primary hits, two concentrations (AID 2810);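 also: lower values mean blocking of vesicle binding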;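 as to percent response (vesicle binding): ratio of mean FL2 vesicle stain of CD8+ cells to that row's control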
Details: 2C CD8+ T cell-vesicle binding, flow cytometry; for double positive events: CD8+/vesicle+ events
[1] = at 15.4 µM, stronger effect = lower value

Row | Structure (SMILES) | double positive events (at 7.7 µM) | double positive events [1] | percent response (vesicle binding) [1] | percent response (vesicle binding) (response, at 7.7 µM)
1 | Cc1ccc(-n2ncc3c(N4CCCC(C)C4)ncnc32)c(C)c1 (configuration not stated) | 15.4% | 13.3% | 312% (inactive) | 283%
2 | O=C(c1ccco1)N1CCN(C(c2ccccc2Cl)c2nnnn2Cc2ccco2)CC1 (configuration not stated) | 15.1% | 6.3% | 40.7% (active) | 456%
3 | Cc1cccc(C(=O)OCC(=O)NN2C(=O)NC3(CCC(C)CC3)C2=O)c1O (configuration not stated) | 19.9% | 5.2% | 35.3% (active) | 181%
4 | O=C(/C=C/c1ccccc1)OCC(=O)c1ccc[nH]1 | 14.3% | 30.2% | 439% (inactive) | 424%
5 | O=C(Nc1nc2ccccc2n1CCN1CCOCC1)c1ccc(Cn2cc([N+](=O)[O-])cn2)o1 | 23.6% | 23.8% | 145% (inactive) | 260%
6 | CC(C)NC(=O)NC(=O)COC(=O)c1ccc(F)cc1F | 29.2% | 19.1% | 385% (inactive) | 423%
7 | C[N+]1(C)CC2([N+](=O)[O-])CC=C(Oc3ccccc3)C([N+](=O)[O-])(C2)C1 (configuration not stated) | 28.9% | 3.4% | 49.5% (active) | 485%
8 | CSc1ccccc1NC(=O)CN(C)C(=O)c1ccc2c(c1)OCCO2 | 45.7% | 7.6% | 133% (inactive) | 295%
9 | COc1ccc([C@H]2CC(=O)C=C(c3ccc(OC)nc3)C2)cc1 | 14.2% | 9.6% | 212% (inactive) | 129%
10 | CCC(=O)NC(NC(=S)Nc1c(C)n(C)n(-c2ccccc2)c1=O)C(Cl)(Cl)Cl (configuration not stated) | 16.1% | 13.9% | 129% (inactive) | 201%
11 | CCOC(=O)CSc1nnnn1-c1cc(OC)c(Cl)cc1OC | 20.1% | 5.9% | 53.3% (active) | 312%
12 | COc1ccc(S(=O)(=O)N(C)C[C@H]2Oc3ccc(NC(=O)C4CC4)cc3C(=O)N([C@H](C)CO)C[C@@H]2C)cc1 | 5.6% | 16.6% | 189% (inactive) | 102%
13 | Cc1oc(-c2ccccc2)nc1Cn1cccc1C1=NC(c2ccccc2)CO1 (configuration not stated) | 13.6% | 14.5% | 105% (inactive) | 179%
14 | Cc1ccc(C(C)n2cc(C(=O)NCCN3CCN(C)CC3)nn2)cc1 (configuration not stated) | 11.2% | 1.8% | 36.8% (active) | 155%
15 | COc1ccc(NS(=O)(=O)c2cc(NC(=O)C3CC3)ccc2N2CCCCC2)cc1 | 9.3% | 3.4% | 36.1% (active) | 138%
16 | CCOC(=O)c1c(C=O)c2ccccc2n1CC | 17.9% | 3% | 28.6% (active) | 287%
17 | COc1ccc([N+](=O)[O-])cc1N(CC(=O)O)S(C)(=O)=O | 9.6% | 19.3% | 127% (inactive) | 281%
18 | CN(C)S(=O)(=O)c1cccc(-n2sc3ccccc3c2=O)c1 | 4.4% | 2.1% | 52.8% (active) | 173%
19 | Nc1nnc(SCCOc2ccc(Br)cc2)s1 | 34.9% | 15.9% | 217% (inactive) | 294%
20 | CCn1c(=O)cc(SCC(=O)N(C)Cc2ccccc2)c2ccccc21 | 24.8% | 14% | 193% (inactive) | 224%
21 | COc1cc(CNCc2cccnc2)ccc1OCC(=O)NC1CCCCC1 | 18.4% | 5.7% | 32.6% (active) | 303%
22 | O=C(CC1=NCCNC(c2ccccc2)C1)c1ccccc1O (configuration not stated) | 6.2% | 1.7% | 65.1% (inactive) | 316%
23 | COc1ccc(N(CC(=O)NCCC2=CCCCC2)S(=O)(=O)c2ccc(C)cc2)cc1OC | 8.6% | 22.9% | 140% (inactive) | 96.7%

Row | Structure (SMILES) | double positive events (at 7.7 µM) | double positive events [1] | percent response (vesicle binding) [1] | percent response (vesicle binding) (response, at 7.7 µM)
24 | CCCN1CCN(CCCNC(=O)c2cc3c(s2)-c2ccccc2OC3)CC1 | 22.7% | 9.3% | 171% (inactive) | 229%
25 | COc1ccccc1CNC(=O)C1CCC1 | 33.3% | 24.2% | 232% (inactive) | 953%
26 | O=C(Nn1cnc2ccccc2c1=O)C1CCCCC1 | 29.6% | 14.2% | 212% (inactive) | 255%
27 | CC(NS(=O)(=O)c1ccc(Cl)c(Cl)c1)C(=O)OCC(=O)N1CCCCCC1 (configuration not stated) | 27.5% | 12.9% | 182% (inactive) | 284%
28 | c1csc(-c2nc3ccccc3[nH]2)c1 | 38.6% | 18.6% | 255% (inactive) | 233%
29 | Cc1cccc(Nc2nc(-c3ccccn3)cs2)n1 | 28.1% | 5.2% | 46.7% (active) | 538%
30 | NC(=S)N/N=C/c1ccccc1OCCSc1ccc(Cl)cc1 | 7% | 28% | 262% (inactive) | 76.6%
31 | COC(=O)c1ccc(OC(=O)CS(=O)c2ccccc2[N+](=O)[O-])cc1 (configuration not stated) | 15% | 3.4% | 143% (inactive) | 395%
32 | CCOC(=O)CSc1nnc(-c2ccc(Cl)cc2Cl)o1 | 16.3% | 10.1% | 118% (inactive) | 276%
33 | COc1ccc(OC)c(C(c2nnnn2CCC(C)C)N2CCN(C(=O)c3ccco3)CC2)c1 (configuration not stated) | 33.6% | 30.5% | 242% (inactive) | 208%
34 | O=C(NCC1CCCCC1)c1ccc(Cl)c(S(=O)(=O)N2CCOCC2)c1 | 9.2% | 22.8% | 342% (inactive) | 135%
35 | O=C(COc1ccccc1)NNC(=O)c1ccc(Cl)cc1 | 27.8% | 8% | 220% (inactive) | 616%
36 | Cc1ccc(C(=O)NCc2ccco2)o1 | 10.5% | 20.1% | 586% (inactive) | 368%
37 | CC(C)(CNC(=O)c1cc2c(s1)CCCC2)N1CCOCC1 | 8% | 20.9% | 213% (inactive) | 164%
38 | Cc1cc(C(=O)NCc2cc(C(=O)O)oc2C)c(C)o1 | 29.4% | 14.9% | 86.2% (inactive) | 224%
39 | CC(=O)Nc1ccc(S(=O)(=O)NC2CCSc3ccccc32)cc1 (configuration not stated) | 13.6% | 10.4% | 146% (inactive) | 238%
40 | Cc1ccc(S(=O)(=O)N2CCC(NC(=O)c3ccccc3)CC2)cc1 | 28.6% | 28.6% | 425% (inactive) | 558%
41 | Cc1cc([N+](=O)[O-])nn1CC(=O)Nc1nccs1 | 35% | 19.6% | 221% (inactive) | 201%
42 | CCOC(=O)C1(Cc2cccc(OC)c2)CCN(Cc2ccc3c(c2)OCCO3)CC1 | 13% | 17.1% | 114% (inactive) | 148%
43 | Cc1cc(C)c(/C=N/NC(N)=O)c(C)c1/C=N/NC(N)=O | 38.1% | 18.6% | 240% (inactive) | 428%
44 | CC(=O)COc1ccc2c(-c3ccccc3)cc(=O)oc2c1 | 10.8% | 8.7% | 123% (inactive) | 165%
45 | COc1ccccc1NC(=O)Cn1cnc2sc(C)c(S(=O)(=O)N3CCCCC3)c2c1=O | 11.3% | 5.5% | 109% (inactive) | 197%
46 | COc1ccc(C2=Nc3cc(C)ccc3OC2)cc1 | 12.1% | 2% | 53.5% (active) | 546%

Row | Structure (SMILES) | double positive events (at 7.7 µM) | double positive events [1] | percent response (vesicle binding) [1] | percent response (vesicle binding) (response, at 7.7 µM)
47 | O=C(COc1ccccc1)Nc1cc(S(=O)(=O)N2CCOCC2)ccc1N1CCCC1 | 28.3% | 4.1% | 138% (inactive) | 164%
48 | COc1ccc(C2=CC(=O)C[C@H](c3ccc4c(c3)OCO4)C2)cn1 | 9.9% | 4.4% | 35.6% (active) | 132%
49 | Cc1ccc2oc(=O)c(/C=C(\O)c3sc(C)nc3C)nc2c1 | 17.5% | 0.7% | 16.1% (active) | 163%
50 | Cc1cc(F)ccc1S(=O)(=O)N1CCCOC1CNC(=O)C(=O)NC1CCCC1 (configuration not stated) | 11.7% | 9.3% | 255% (inactive) | 451%
51 | Cc1ccc(S(=O)(=O)c2c(N)n(NC(=O)c3ccccc3C)c3nc4ccccc4nc23)cc1 | 22.8% | 1.1% | 26.2% (active) | 248%
52 | CC(Sc1nc2ccccc2s1)C(=O)Nc1ccc2c(c1)OCO2 (configuration not stated) | 9% | 28% | 533% (inactive) | 344%
53 | CCOc1ccc(-c2csc(NNC3=NCCCCC3)n2)cc1 | 15.2% | 1.4% | 52.5% (active) | 178%
54 | CCC1(C)NC(=O)N(CC(=O)N2N=C(c3ccccc3)CC2c2ccc(OC)cc2)C1=O (configuration not stated) | 9.6% | 30.9% | 413% (inactive) | 134%
55 | Cc1ccc(C(=O)OCC(=O)NC2CCCCC2)o1 | 35.5% | 14% | 244% (inactive) | 265%
56 | Nc1nc(SCCO)[nH]c(=O)c1NC(=O)c1ccc(Br)o1 | 11.9% | 25.8% | 393% (inactive) | 383%
57 | CC(=O)c1ccc(OCc2cc(C(=O)N3CCCCC3c3cccnc3)no2)cc1 (configuration not stated) | 18.2% | 21.2% | 171% (inactive) | 229%
58 | CCc1c(O)cc2n(c1=O)-c1ccccc1C2(C)C | 9.3% | 17.9% | 444% (inactive) | 485%
59 | Cc1ccc(O)c(CCc2ccccc2)n1 | 15.8% | 2.8% | 113% (inactive) | 128%
60 | COc1ccc(C(=O)OCC(=O)NC(=O)NC2CCCC2)c(O)c1 | 13.7% | 9.4% | 148% (inactive) | 254%
61 | COc1ccc(CNC(=O)COC(=O)CCN2C(=O)C3CC=CCC3C2=O)cc1OC (configuration not stated) | 41.8% | 29.1% | 307% (inactive) | 239%
62 | O=C1c2cccc3c2[C@H](CCC3)CN1[C@@H]1CN2CCC1CC2 | 19.9% | 28.1% | 727% (inactive) | 238%
63 | Nc1ccccc1C(=O)N/N=C1\C2CN3CCN(C2)CC1(c1ccccc1)C3 | 20% | 18.6% | 176% (inactive) | 839%
64 | COc1ccc(-c2cccc3c2NC(=O)C3=O)cc1OC | 7.8% | 26.1% | 427% (inactive) | 305%
65 | COc1ccc(S(=O)(=O)N(C)c2ccc(C(=O)NCC3CCCO3)cc2)cc1OC (configuration not stated) | 21.6% | 13.3% | 226% (inactive) | 413%
66 | COc1ccc(F)c(CN2CCC(n3nccc3NC(=O)C3CCOC3)CC2)c1 (configuration not stated) | 29.1% | 10.9% | 235% (inactive) | 538%
67 | O=C(c1ccco1)N1CCN(c2ncccn2)CC1 | 27.2% | 11.7% | 199% (inactive) | 331%
68 | c1ccc2c(c1)COC(CN1CCCCC1)OC2 | 12.3% | 10.2% | 418% (inactive) | 439%
